Experimental data taken from PubChem BioAssay AID1985 (Southern Research Specialized Biocontainment Screening …, 2009).
About 1,000 (43%) of roughly 2,300 compounds were called active. So high a share suggests a set chosen from earlier hits. The list shows a part of the results. Measured potencies and affinities stand elsewhere. A number with no mark means an inactive call. How the calls were made is not given here.

Assay: PhoP regulon inhibitor project modified counter assay, GFP fluorescence readout, dose response (AID 1985)
Conditions: S. Typhi, 4 h; series mostly up to 150 µM; inhibition: at the top concentration

Structure (SMILES) | inhibition
Cc1cnc(NC(=O)CN2C(=O)C3CC=CCC3C2=O)s1 (centres undefined) | -26.5%
COc1nccnc1NS(=O)(=O)c1ccc(NC(=S)NC(=O)c2cccnc2)cc1 | -4.26%
CCc1nnc(NS(=O)(=O)c2ccc(NC(=S)NC(=O)/C=C/c3ccc(C(C)C)cc3)cc2)s1 | 17.6%
Cc1cc(NS(=O)(=O)c2ccc(NC(=O)C(C)Oc3ccc4c(C)cc(=O)oc4c3)cc2)no1 (centres undefined) | -2.24%
Cc1cc(NS(=O)(=O)c2ccc(Nc3nc(-c4sc(NC(=O)c5ccccc5)nc4C)cs3)cc2)no1 | 15.4%
CC(C)n1cnnc1SCC(=O)Nc1ccc(Br)cc1F | -8.64%
COC(=O)c1ccc(C)c(NC(=O)CN2C(=O)c3ccccc3S2(=O)=O)c1 | 21.6%
CS(=O)(=O)c1cnc2c(-c3ccc(F)cc3)cnn2c1N | -8.92%
O=C(CCl)NC1CCCc2ccccc21 (centres undefined) | 19.6%
COc1ccc(NC(=O)N2CCc3ccccc32)cc1 | 30%
S=C(NCc1ccc(Cl)cc1)Nc1ccncc1 | 16.9%
Cc1ccc(NC(=O)C(=O)NCc2ccncc2)cc1 | -2.82%
CCOc1ccccc1NC(=O)Nc1ccncc1 | 14.8%
CCCCOc1ccc(-c2nnn(CC(=O)Nc3ncc(CC(=O)OCC)s3)n2)cc1 | 15.7%
CCOc1ccc(N2C(=O)CN(O)C=C3N=c4ccccc4=C32)cc1 | -16.3%
Cc1cccc(OCCSc2nnc(-c3ccoc3C)n2C)c1 | 0.34%
O=C(NCCCN1CCOCC1)c1sc2cc(Cl)ccc2c1Cl | 25.4%
Cc1cccc(OCc2nnc(SCC(=O)N3CCCC3)n2C)c1 | 0.15%
C[N+]1(CC2COC3(CCCCC3)O2)CCCCC1 (centres undefined) | -16.7%
CCN(CC)S(=O)(=O)c1ccc2c(c1)c(C(=O)O)cn2C | -22.8%
Cc1nnc(SCC(=O)N(C(C)C)C(C)C)[nH]c1=O | -1.13%
O=C1CCCN1c1ccc(CNS(=O)(=O)c2ccc(F)cc2)cc1 | 14.6%
CCCCOc1ccc(C2=NNC(=O)CC2)cc1 | 10.7%

Structure (SMILES) | inhibition
O=C(O)c1cnn2c1NC(c1cccs1)CC2C(F)(F)F (centres undefined) | 16.3%
Cc1cc2ncn(/N=C/c3ccc([N+](=O)[O-])o3)c2cc1C | 38.2%
O=C(Nc1ccccc1)c1cccnc1N1CCOCC1 | -0.62%
Cc1cccc(N2CCN(C(=O)C3CCN(c4nnc(-n5cccc5)s4)CC3)CC2C)c1 (centres undefined) | -1.88%
c1ccc2c(c1)nc(N1CCOCC1)c1c3ccccc3[nH]c21 | -20.5%
COCCNC(=S)N=Nc1c(O)[nH]c2ccc([N+](=O)[O-])cc12 | -1.84%
CC(=O)N1CSCC1C(=O)N1CCN(c2ccc(N3CCOCC3)nn2)CC1 (centres undefined) | -3.7%
Cc1nc2ccc(NC(=O)C(F)(F)F)cc2o1 | 27%
CCn1nnnc1NCc1cccc(Cl)c1 | -20.1%
O=C(/C=C/c1ccc(Cl)cc1)NCCCn1ccnc1 | -22.4%
O=C(NCCCn1ccnc1)c1cc2c(ccc3ccccc32)o1 | 18.6%
Cc1noc(C)c1S(=O)(=O)N1CCC(Cc2ccccc2)CC1 | -9.13%
CC(C)(C)c1ccc(NC(=O)COc2ccc(-n3ccnc3)cc2)cc1 | 27.7%
Cc1nn(-c2ccccc2)c(C)c1/C=N/n1c(-c2ccc(C(C)(C)C)cc2)n[nH]c1=S | -11.4%
CC1CCCC(NC(=O)COC(=O)CCSc2ccccc2)C1C (centres undefined) | -7.97%
O=C(Nc1ccccc1)C1=C(O)CC(c2ccc(Cl)cc2)N2CCN=C12 (centres undefined) | 12.4%
CNCCC=C1c2ccccc2CCc2ccccc21 | 31.5%
CN(C)CCCN1c2ccccc2CCc2ccc(Cl)cc21 | 20.5%
c1cc(N2CCCC2)ccc1C(c1nnnn1C1CCCCC1)N1CCOCC1 (centres undefined) | -19.3%
O=C(N/N=C/c1ccco1)c1cccc(NC(=O)c2cccc(Cl)c2)c1 | 23.2%
O=C(Nc1ccc2c(c1)OCCO2)C(=S)NCc1ccccc1 | -7%
Cc1cc(C)nc(SCC(=O)NCc2ccco2)n1 | -6.91%
Cc1ccccc1Cn1c(=O)n(CCCC(=O)NCc2ccco2)c(=O)c2ccccc21 | -9.8%

Structure (SMILES) | inhibition
CC(C)CN1CCN(Cc2cnc(N3CCOCC3)s2)CC1CCO (centres undefined) | 14.1%
O=C(Nc1ccc(N2CCOCC2)c(Cl)c1)c1ccc(-n2cnnc2)cc1 | -0.71%
COc1ccc2nc(NC(=O)Nc3ccccc3)sc2c1 | 9.9%
CC(C)Oc1ccc(N2CC(C(=O)Nc3ccccc3F)CC2=O)cc1 (centres undefined) | -15.5%
COc1ccc2nc(Nc3ccccc3)sc2c1 | 32.8%
CCOc1ccc(N2CC(C(=O)OCC(=O)NCc3ccccc3)CC2=O)cc1 (centres undefined) | 0.98%
Cc1ccc(C)c(NC(=O)CCC(=O)N/N=C/c2cc([N+](=O)[O-])ccc2O)c1 | 11.1%
O=[N+]([O-])c1ccc2oc(C3CCCCC3)nc2c1 | 8.69%
CC(=O)Cc1nsc(NC(=O)c2csc3c2CCCC3)n1 | 7.4%
Oc1ccccc1-c1cc(C(F)(F)C(F)F)[nH]n1 | -11.8%
O=C(O)c1ccc(N2C(=O)CC(N3C(=O)/C(=C/c4ccc(Cl)cc4)SC3=S)C2=O)cc1 (centres undefined) | -12.8%
CN1C(=O)/C(=C/c2cccc(Cl)c2)Sc2ccc(C(=O)N3CCCC3)cc21 | -8.84%
CC1CCN(c2c(NCc3ccc(C(=O)N4CCN(C5CCCCC5)CC4)cc3)c(=O)c2=O)CC1 | -0.75%
Cc1cccc(NC(=O)c2sc3nc(-c4ccccc4)cn3c2C)n1 | 23.2%
Cc1cc[n+](CC(=O)c2ccc(NC(=O)c3ccccc3)cc2)cc1 | 29.1%
COc1cccc(N2CCN(C(=S)NCc3ccco3)CC2)c1 | -20.3%
COc1ccc(OC)c(-c2cc(C(=O)Nc3ccc(F)cc3F)no2)c1 | -11.1%
N#Cc1nc(COc2ccc(Br)cc2)oc1NCCCn1ccnc1 | 7.42%
Cc1cc(C)c2sc(N(CCCN(C)C)C(=O)COc3ccc(Cl)cc3)nc2c1 | -22.5%
CN(C)CCN(C(=O)C1=COCCO1)c1nc2ccc(Cl)cc2s1 | 32.5%
Cc1cccc(CSCCNC(=O)COc2ccc(Cl)cc2)c1 | -11.1%
COc1ccc2nc(N(CCN(C)C)C(=O)/C=C/c3cccs3)sc2c1 | 3.3%
COc1ccccc1C1CN(c2ccc(F)cc2F)N=C1c1cccs1 (centres undefined) | -19.3%

Structure (SMILES) | inhibition
Cc1ccc(S(=O)(=O)N2CCOCC2)cc1NC(=O)CSc1nc(N)cc(=O)[nH]1 | 5.71%
C=CCN1C(=O)C(O)(CC(=O)c2c(C)n[nH]c2C)c2cc(Br)ccc21 (centres undefined) | -21.6%
Cc1nc(N=Nc2ccc(O)cc2)n[nH]1 | 8.35%
Cc1cc(C)nc(/N=C(\N)Nc2ccc(SC(F)F)cc2)n1 | -32%
O=C(Cn1cc(/C=C\[N+](=O)[O-])c2ccccc21)Nc1ccccc1 | -5.61%
CC(C)(C)n1nc2c(c1NC(=O)Cc1cccs1)CSC2 | 16.7%
CC1(NC(=O)NCCCCCCNC(=O)NC2(C)CCS(=O)(=O)C2)CCS(=O)(=O)C1 (centres undefined) | 18.6%
Nc1ncnc2nc(SCC(=O)Nc3cccc(C(F)(F)F)c3)[nH]c12 | -18%
O=C(Nc1ccc2[nH]c(=S)sc2c1)Nc1ccccc1F | 16.8%
c1cnc2nc(-c3ccc4c(c3)OCO4)cn2c1 | -15.2%
Clc1ccc(Cn2cccc2C2=NCCO2)cc1 | -20.6%
CN1CCN(c2nc(Nc3ccc(F)cc3)nc(Nc3ccc(F)cc3)n2)CC1 | 3%
COc1ccc(S(=O)(=O)N[C@H](C(=O)N2CC[C@@]3(O)CCCC[C@H]3C2)c2ccccc2)cc1 | 5.64%
CCN(CC)CCOC(=O)c1cc(Cl)c(N)cc1OC | -1.1%
O=C(/C=C/c1ccc(O)cc1)c1ccccc1 | 34.7%
CCc1c(C)n([O-])c2c([n+]1=O)CCCCC2 | -20.9%
COc1ccc(N(CC(=O)N2c3ccccc3CC2C)S(=O)(=O)c2c(C)noc2C)cc1 (centres undefined) | -9.92%
N#Cc1c(/N=C/c2cccs2)sc2c1CCCCC2 | -1.01%
Cc1cc(C)cc(CSc2nnc(C)c(=O)[nH]2)c1 | 9.57%
COc1cccc(CNC(=O)C2CCN(S(=O)(=O)c3ccc(C)cc3)CC2)c1 | -29.9%
CC(=O)NC(c1ccc(Cl)cc1Cl)c1ccc2cccnc2c1O (centres undefined) | -7.3%
Cc1ccc(Cn2c(=N)c(C(=O)NCCN3CCOCC3)cc3c(=O)n4ccccc4nc32)cc1 | 18.7%
COc1cc2[nH]c(=O)n(Cc3ccc(C(=O)N4CCC(N5CCCCC5)CC4)cc3)c(=O)c2cc1OC | 10%

Structure (SMILES) | inhibition
O=C(c1cc2c(s1)-c1ccccc1OC2)N1CCc2ccccc2C1 | 19.1%
CNC[C@@H](CC1CCCCC1)NC[C@H](CC(C)C)NCCc1cccc(C(F)(F)F)c1 | -36.2%
CS(=O)(=O)N1CC(C(=O)NC2CC2)Oc2ccc(Cl)cc21 (centres undefined) | -27.2%
CCCSc1nc2cc(OC)c(OC)cc2c(=N)n1CCCN1CCOCC1 | 19.8%
CC(C)(C)NC(=O)c1ccc2c3c(cccc13)CC2 | -17.1%
O=C(CSc1nnnn1C1CCCCC1)N1CCCC1 | 14.7%
COCCn1nnnc1C(c1cccc(OC)c1OC)N1CCN(C2CCCCC2)CC1 (centres undefined) | -5.07%
CC(C)OC(=O)c1cccc(C(=O)Oc2ccc(Br)cc2)n1 | 0.97%
CCOc1ccc(Cl)cc1/C=N/O | 8.29%
O/N=C/C1=C(Cl)c2ccccc2CC1 | 22.5%
CCOC(=O)Cn1c(=O)oc2cc(S(=O)(=O)NCC3CCCO3)ccc21 (centres undefined) | -29.3%
CCOC(=O)C(NC(C)=O)(OCc1ccc(F)cc1)C(F)(F)F (centres undefined) | 2.56%
Cc1nn(Cc2ccccc2Cl)c2sc(C(=O)Nc3ccccc3N3CCOCC3)cc12 | 7.16%
O=C1SC(c2ccccc2)=C/C1=C\N1CCCCC1 | 19.4%
CC(C)C(NS(=O)(=O)c1cccc2nsnc12)C(=O)N1CCn2c1nc1ccccc12 (centres undefined) | -3.12%
Nc1[nH]c(=O)ncc1F | 8.91%
O=C1c2cccnc2C(=O)N1c1ccccc1-c1ccccc1 | -2.32%
Cc1ccc2c(c1)c1c(n2CC(O)CN2CCC(C)CC2)CCCC1 (centres undefined) | -34.2%
Cc1ccc(-n2c(=O)c3sccc3n(CC(=O)NC3CCCCC3)c2=O)cc1 | 9.8%
C[N+]1(C)C2CCC1CC(OC(=O)c1ccccc1)C2 (centres undefined) | -20.4%
COCCNC(=O)c1cccc(OC2CCN(Cc3ccccc3C)CC2)c1 | -1.98%
CCN(CC)C(=O)C1CCN(Cc2ccc(Br)cc2)CC1 | -2.26%
